Measurements taken from the supplement of paper PMC10037445.
In all, about 2,900 compounds were measured (“IRF Lucia reporter activity, fold change vs agonist alone”: median about 0.9, highest 2% from about 2.8 on). Only a selection was taken, and the highest values are over-represented in it overall.

Experiments:
[1] = tested on: RAW-Dual; experiment: IRF Lucia reporter activity, fold change vs agonist alone; cytotoxicity flag (confluency mask): not cytotoxic; higher = enhanced IRF activity
Outline: (§1)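 Library stock was pin-tooled at 50 nL into 384-well plates of RAW-Dual macrophages (50,000 cells/well, DMEM), followed 1 h later by a PRR agonist, and the cells were kept at 37 °C, 5% CO2. Supernatant collected after 20 hours was read for IRF by QuantiLuc luminescence and for NF-κB by QuantiBlue absorbance at 620 nm. Reporter activity is fold change over agonist-alone wells, and a well counted as cytotoxic when its IncuCyte confluency was below 70% of agonist controls in both mask sets.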

[2] = tested on: RAW-Dual; experiment: IRF Lucia reporter activity, fold change vs agonist alone; higher = enhanced IRF activity; details: library stock concentration (final ~1000-fold dilution): 10 mM, agonist: MPLA (TLR4) […]
Outline: as §1

[3] = tested on: RAW-Dual; experiment: IRF Lucia reporter activity, fold change vs agonist alone; cytotoxicity flag (confluency mask): cytotoxic (confluency <70% of control); higher = enhanced IRF activity
Outline: as §1

[4] = agonist: 3'3'-cGAMP (STING) 10 ug/mL
[5] = cytotoxicity flag (confluency mask): not cytotoxic
[6] = cytotoxicity flag (confluency mask): cytotoxic (confluency <70% of control)

CCn1cc(C(=O)O)c(=O)c2c(N)c(F)c(NC3CCCCC3)cc21 (library stock concentration (final ~1000-fold dilution): 10 mM)
IRF Lucia reporter activity [1, 4]: 0.545
IRF Lucia reporter activity ([1]; agonist: LPS (TLR4) 0.1 ug/mL): 0.223

CCOC(=O)c1ccc(N)cc1.Cl
IRF Lucia reporter activity [2, 5]: 1.01

CCOC(=O)c1ccc(NC2CCCCC2)c(N)c1 (library stock concentration (final ~1000-fold dilution): 10 mM)
IRF Lucia reporter activity [1, 4]: 1.04
IRF Lucia reporter activity ([1]; agonist: LPS (TLR4) 0.1 ug/mL): 4.71

CCOC(=O)c1ccc(NC2CCCCC2)c(N)c1
IRF Lucia reporter activity [2, 5]: 1.83

CCOC(=O)c1ccc(N)cc1.Cl (library stock concentration (final ~1000-fold dilution): 10 mM)
IRF Lucia reporter activity [1, 4]: 0.942
IRF Lucia reporter activity ([1]; agonist: LPS (TLR4) 0.1 ug/mL): 1.15

NC(=O)C1CCC2CN1C(=O)N2OS(=O)(=O)O (stereo not given)
IRF Lucia reporter activity [2, 5]: 1.13

NC(=O)C1CCC2CN1C(=O)N2OS(=O)(=O)O (stereo not given) (library stock concentration (final ~1000-fold dilution): 10 mM)
IRF Lucia reporter activity [1, 4]: 1.1
IRF Lucia reporter activity ([1]; agonist: LPS (TLR4) 0.1 ug/mL): 1.21

Oc1cc(CNC(=S)/C=C/c2cc(O)c(O)c(Br)c2)cc(O)c1O (library stock concentration (final ~1000-fold dilution): 10 mM)
IRF Lucia reporter activity [1, 4]: 0.312
IRF Lucia reporter activity ([1]; agonist: LPS (TLR4) 0.1 ug/mL): 4.35

O=C1CCC(N2Cc3c(OCc4ccc(CN5CCOCC5)cc4)cccc3C2=O)C(=O)N1 (stereo not given) (library stock concentration (final ~1000-fold dilution): 10 mM)
IRF Lucia reporter activity [1, 4]: 1.05
IRF Lucia reporter activity ([1]; agonist: LPS (TLR4) 0.1 ug/mL): 1.02

COc1cc(O)c(C(=O)Nc2nc(C(=O)NCCN(C(C)C)C(C)C)cs2)cc1OC.Cl.O.O.O (library stock concentration (final ~1000-fold dilution): 10 mM)
IRF Lucia reporter activity [1, 4]: 0.967
IRF Lucia reporter activity ([1]; agonist: LPS (TLR4) 0.1 ug/mL): 0.665

COc1cc(O)c(C(=O)Nc2nc(C(=O)NCCN(C(C)C)C(C)C)cs2)cc1OC.Cl.O.O.O
IRF Lucia reporter activity [2, 5]: 1.03

COc1ncc(-c2ccc3nccc(-c4ccnnc4)c3c2)cc1NS(=O)(=O)c1ccc(F)cc1F (library stock concentration (final ~1000-fold dilution): 10 mM)
IRF Lucia reporter activity [1, 4]: 1.09
IRF Lucia reporter activity ([1]; agonist: LPS (TLR4) 0.1 ug/mL): 3.52

COc1cc2nccc(Oc3ccc(NC(=O)Nc4ccc(F)cc4F)c(F)c3)c2cc1OC
IRF Lucia reporter activity [2, 6]: 1.23

CCCS(=O)(=O)Nc1ccc(F)c(C(=O)c2c[nH]c3ncc(-c4ccc(Cl)cc4)cc23)c1F (library stock concentration (final ~1000-fold dilution): 10 mM)
IRF Lucia reporter activity [1, 4]: 0.195
IRF Lucia reporter activity ([1]; agonist: LPS (TLR4) 0.1 ug/mL): 0.356

COc1ncc(-c2ccc3nccc(-c4ccnnc4)c3c2)cc1NS(=O)(=O)c1ccc(F)cc1F
IRF Lucia reporter activity [2, 5]: 1.11

COc1cc2nccc(Oc3ccc(NC(=O)Nc4ccc(F)cc4F)c(F)c3)c2cc1OC (library stock concentration (final ~1000-fold dilution): 10 mM)
IRF Lucia reporter activity [3, 4]: 1.02
IRF Lucia reporter activity ([3]; agonist: LPS (TLR4) 0.1 ug/mL): 0.826

CCCS(=O)(=O)Nc1ccc(F)c(C(=O)c2c[nH]c3ncc(-c4ccc(Cl)cc4)cc23)c1F
IRF Lucia reporter activity [2, 5]: 0.473

Cc1nc(Nc2ncc(C(=O)Nc3c(C)cccc3Cl)s2)cc(N2CCN(CCO)CC2)n1.Cl (library stock concentration (final ~1000-fold dilution): 10 mM)
IRF Lucia reporter activity [1, 4]: 0.0778
IRF Lucia reporter activity ([1]; agonist: LPS (TLR4) 0.1 ug/mL): 1.07

Cc1nc(Nc2ncc(C(=O)Nc3c(C)cccc3Cl)s2)cc(N2CCN(CCO)CC2)n1.Cl
IRF Lucia reporter activity [2, 5]: 0.77

C=C1CCN(C(C)C(O)(Cn2cncn2)c2ccc(F)cc2F)CC1 (stereo not given)
IRF Lucia reporter activity [2, 6]: 2.14

C=C1CCN(C(C)C(O)(Cn2cncn2)c2ccc(F)cc2F)CC1 (stereo not given) (library stock concentration (final ~1000-fold dilution): 10 mM)
IRF Lucia reporter activity [3, 4]: 1.25
IRF Lucia reporter activity ([3]; agonist: LPS (TLR4) 0.1 ug/mL): 2.38

CC(C)(C)NC(=O)c1cncn1C1CCN(c2ccc(-c3nnc(C(F)(F)F)o3)cn2)CC1 (library stock concentration (final ~1000-fold dilution): 10 mM)
IRF Lucia reporter activity [1, 4]: 1.33
IRF Lucia reporter activity ([1]; agonist: LPS (TLR4) 0.1 ug/mL): 3.77

CC(C)CC(NC(=O)CNC(=O)c1cc(Cl)ccc1Cl)B(O)O (stereo not given)
IRF Lucia reporter activity [2, 5]: 1.08

CC(C)CC(NC(=O)CNC(=O)c1cc(Cl)ccc1Cl)B(O)O (stereo not given) (library stock concentration (final ~1000-fold dilution): 10 mM)
IRF Lucia reporter activity [1, 4]: 1
IRF Lucia reporter activity ([1]; agonist: LPS (TLR4) 0.1 ug/mL): 1.16

COc1ccc2c(OC3CC4C(=O)NC5(C(=O)NS(=O)(=O)C6CC6)CC5/C=C\CCCCN(C)C(=O)C4C3)cc(-c3nc(C(C)C)cs3)nc2c1C (stereo not given) (library stock concentration (final ~1000-fold dilution): 10 mM)
IRF Lucia reporter activity [1, 4]: 1.04
IRF Lucia reporter activity ([1]; agonist: LPS (TLR4) 0.1 ug/mL): 1.18
